About 79,000 compounds went through this panel and 15% of them were active in at least one assay; those are over-represented in the sample as a whole. A number with no mark means an inactive call. The source made the active and inactive calls. No stated cut-off is given here; in the data, active means growth inhibition above about 70%; inactive means the rest.

Assay [1] in a line: NCI Yeast Anticancer Drug Screen. Data for the rad50 strain (AID 155).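 Further: 0% = growth of vehicle-only cultures of the same strain.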 As to conditions: S. cerevisiae rad50 strain growth inhibition, hits give high values. In outline: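 Genetically altered yeast (DNA repair pathway); compound treatment; growth inhibition vs vehicle ctrl.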
A short description of assay [2]: NCI Yeast Anticancer Drug Screen. Data for the mec2-1 strain (AID 157). The settings on record: S. cerevisiae mec2-1 strain, hits give high values. In outline:
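Vehicle-treated cultures served as reference for growth inhibition of compound-exposed mec2-1 yeast.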

Assay [3] can be described thus: NCI Yeast Anticancer Drug Screen. Data for the sgs1 mgt1 strain (AID 161).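 Further: 0% = growth of cultures given vehicle only.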 The settings on record: S. cerevisiae sgs1 mgt1 strain, hits give high values. In outline: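 Read-out: growth inhibition vs vehicle controls. Cells: mutant yeast strain deficient in DNA damage repair.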
Assay [4] in a line: NCI Yeast Anticancer Drug Screen. Data for the cln2 rad14 strain (AID 165).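 Further: 0% = growth equal to vehicle treated cultures.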 As to conditions: S. cerevisiae cln2 rad14 strain, hits give high values. In outline:
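Each compound was tested on cln2 rad14 yeast. Inhibition of growth was calculated against vehicle-exposed controls.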

Assay [5] can be described thus: NCI Yeast Anticancer Drug Screen. Data for the bub3 strain (AID 167). The settings on record: S. cerevisiae bub3 mutant strain, hits give high values. In outline: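 Yeast carrying a defined mutation is treated with each compound, and growth is compared with that of vehicle-exposed cells to give inhibition.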
Assay [6] can be described thus: NCI Yeast Anticancer Drug Screen. Data for the mlh1 rad18 strain (AID 175). The settings on record: S. cerevisiae mlh1 rad18 strain growth inhibition, hits give high values. In outline: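 Vehicle-treated cultures served as the reference for growth inhibition in a yeast strain carrying DNA damage repair alterations exposed to each compound.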
Where [7] appears, read: at 5.0 µM (retest, dose inferred, filed as 0.5).
Where [8] appears, read: at 50.0 µM (retest, dose inferred, filed as 5.0).

As to `Nc1c(C(=O)O)cccc1[N+](=O)[O-]`, the growth inhibition was 2% in assay [1] (setting [7]); -1% in assay [1] (setting [8]); -5.1% in assay [1] (at 50.0 µM); 1% in assay [2] (setting [7]); -2% in assay [2] (setting [8]); 9.25% in assay [2] (at 50.0 µM). In addition, the growth inhibition in assay [3] (setting [7]) is -1%; in assay [3] (setting [8]), -1%; in assay [3] (at 50.0 µM) it was -9.1%; in assay [4] (setting [7]), -1%; in assay [4] (setting [8]), 3%; in assay [4] (at 50.0 µM) it was 23.2%. Moreover, the growth inhibition in assay [5] (setting [7]) was 1%; in assay [5] (setting [8]) it was 0%; in assay [5] (at 50.0 µM), -2.1%; in assay [6] (setting [7]) it was 1%; in assay [6] (setting [8]) it was 3%; in assay [6] (at 50.0 µM), -5.05%.

Take `[Fe+2].c1cc[cH-]c1.c1ccc(-c2ccc[cH-]2)cc1`: the growth inhibition in assay [1] (setting [7]) was -4%; in assay [1] (setting [8]), 29%; in assay [1] (at 50.0 µM), 7.6%; in assay [2] (setting [7]) it was -2%; in assay [2] (setting [8]), 32%; in assay [2] (at 50.0 µM), 23.3%. Moreover, the growth inhibition in assay [3] (setting [7]) is -6%; in assay [3] (setting [8]), 47%; in assay [3] (at 50.0 µM) it was -9.4%; in assay [4] (setting [7]), 1%; in assay [4] (setting [8]), 16%; in assay [4] (at 50.0 µM) it was 16.9%. Besides, the growth inhibition in assay [5] (setting [7]) is 0%; in assay [5] (setting [8]) it was 41%; in assay [5] (at 50.0 µM), 74.7% (active); in assay [6] (setting [7]), 1%; in assay [6] (setting [8]), 24%; in assay [6] (at 50.0 µM), 19%.

Turning to `Cc1cccc2ccc3cc(CC(=O)O)c4cccc(C)c4c3c12`, the growth inhibition in assay [1] (setting [7]) was 45%; in assay [1] (setting [8]), 99% (active); in assay [1] (at 50.0 µM) it was 99.7% (active); in assay [2] (setting [7]), 33%; in assay [2] (setting [8]), 99% (active); in assay [2] (at 50.0 µM), 99.8% (active). Also, the growth inhibition was 42% in assay [3] (setting [7]); 99% (active) in assay [3] (setting [8]); 99.8% (active) in assay [3] (at 50.0 µM); 33% in assay [4] (setting [7]); 99% (active) in assay [4] (setting [8]); 99.5% (active) in assay [4] (at 50.0 µM). Moreover, the growth inhibition is 32% in assay [5] (setting [7]); 99% (active) in assay [5] (setting [8]); 99.8% (active) in assay [5] (at 50.0 µM); 36% in assay [6] (setting [7]); 99% (active) in assay [6] (setting [8]); 99.7% (active) in assay [6] (at 50.0 µM).

Consider `O=C1C(N=Nc2ccccc2)=C(O)C2C3C=CC(C3)C12` (stereo not given), for which the growth inhibition in assay [1] (setting [7]) is 2%; in assay [1] (setting [8]) it was 98% (active); in assay [1] (at 50.0 µM) it was 98.8% (active); in assay [2] (setting [7]), 0%; in assay [2] (setting [8]), 98% (active); in assay [2] (at 50.0 µM), 98.5% (active). Further, the growth inhibition in assay [3] (setting [7]) was 2%; in assay [3] (setting [8]) it was 95% (active); in assay [3] (at 50.0 µM), 95% (active); in assay [4] (setting [7]) it was 1%; in assay [4] (setting [8]), 98% (active); in assay [4] (at 50.0 µM), 99.3% (active). Besides, the growth inhibition is 1% in assay [5] (setting [7]); 98% (active) in assay [5] (setting [8]); 98.2% (active) in assay [5] (at 50.0 µM); 17% in assay [6] (setting [7]); 98% (active) in assay [6] (setting [8]); 98.8% (active) in assay [6] (at 50.0 µM).

`Cn1c(=O)cc[nH]c1=O`: the growth inhibition in assay [1] (setting [7]) is -1%; in assay [1] (setting [8]), 3%; in assay [1] (at 50.0 µM), 4.85%; in assay [2] (setting [7]), 0%; in assay [2] (setting [8]) it was -1%; in assay [2] (at 50.0 µM), 3.9%. Also, the growth inhibition in assay [3] (setting [7]) is 0%; in assay [3] (setting [8]) it was 2%; in assay [3] (at 50.0 µM) it was 5.45%; in assay [4] (setting [7]) it was 0%; in assay [4] (setting [8]), -1%; in assay [4] (at 50.0 µM), -0.75%. For the same compound, the growth inhibition in assay [5] (setting [7]) is 1%; in assay [5] (setting [8]), -5%; in assay [5] (at 50.0 µM), 98.8% (active); in assay [6] (setting [7]), -5%; in assay [6] (setting [8]), 1%; in assay [6] (at 50.0 µM) it was 14.2%.

In the case of `CCC(=O)NC1=C(Cl)C(=O)c2ccccc2C1=O`, the growth inhibition in assay [1] (setting [7]) is 99% (active); in assay [1] (setting [8]), 99% (active); in assay [1] (at 50.0 µM), 99.2% (active); in assay [2] (setting [7]), 100% (active); in assay [2] (setting [8]) it was 99% (active); in assay [2] (at 50.0 µM) it was 98.2% (active). For the same compound, the growth inhibition in assay [3] (setting [7]) was 100% (active); in assay [3] (setting [8]), 100% (active); in assay [3] (at 50.0 µM), 98.2% (active); in assay [4] (setting [7]), 99% (active); in assay [4] (setting [8]), 100% (active); in assay [4] (at 50.0 µM), 86.2% (active). In addition, the growth inhibition in assay [5] (setting [7]) is 99% (active); in assay [5] (setting [8]), 99% (active); in assay [5] (at 50.0 µM) it was 98.9% (active); in assay [6] (setting [7]) it was 99% (active); in assay [6] (setting [8]), 99% (active); in assay [6] (at 50.0 µM) it was 98.5% (active).

`CCN(CCCOc1ccccc1)CCN(CC)CCCOc1ccccc1`: the growth inhibition was 1% in assay [1] (setting [7]); 13% in assay [1] (setting [8]); 34.5% in assay [1] (at 50.0 µM); 19% in assay [2] (setting [7]); 38% in assay [2] (setting [8]); 33.2% in assay [2] (at 50.0 µM). Moreover, the growth inhibition in assay [3] (setting [7]) was 1%; in assay [3] (setting [8]), 59%; in assay [3] (at 50.0 µM) it was 60.9%; in assay [4] (setting [7]) it was 0%; in assay [4] (setting [8]), 11%; in assay [4] (at 50.0 µM) it was 73.2% (active). The growth inhibition in assay [5] (setting [7]) is 2%; in assay [5] (setting [8]), 14%; in assay [5] (at 50.0 µM) it was 42%; in assay [6] (setting [7]), 15%; in assay [6] (setting [8]) it was 44%; in assay [6] (at 50.0 µM), 35.6%.

Take `O=[N+]([O-])c1ccc(S(=O)(=O)C/C=C/CCl)c([N+](=O)[O-])c1`: the growth inhibition in assay [1] (setting [7]) is 54%; in assay [1] (setting [8]), 99% (active); in assay [1] (at 50.0 µM), 99.2% (active); in assay [2] (setting [7]), 34%; in assay [2] (setting [8]), 100% (active); in assay [2] (at 50.0 µM), 99.6% (active). For the same compound, the growth inhibition was 43% in assay [3] (setting [7]); 99% (active) in assay [3] (setting [8]); 99.5% (active) in assay [3] (at 50.0 µM); 20% in assay [4] (setting [7]); 99% (active) in assay [4] (setting [8]); 99.5% (active) in assay [4] (at 50.0 µM). The growth inhibition was 37% in assay [5] (setting [7]); 99% (active) in assay [5] (setting [8]); 99.4% (active) in assay [5] (at 50.0 µM); 71% (active) in assay [6] (setting [7]); 99% (active) in assay [6] (setting [8]); 99.5% (active) in assay [6] (at 50.0 µM).

Turning to `C=C1CC(C)(COc2ccc3c(C)c(Cl)c(=O)oc3c2)OC1=O` (stereo not given), the growth inhibition in assay [1] (setting [7]) is 23%; in assay [1] (setting [8]), 95% (active); in assay [1] (at 50.0 µM), 80% (active); in assay [2] (setting [7]) it was 2%; in assay [2] (setting [8]), 97% (active); in assay [2] (at 50.0 µM), 68.8%. The growth inhibition in assay [3] (setting [7]) is -2%; in assay [3] (setting [8]) it was 95% (active); in assay [3] (at 50.0 µM), 81% (active); in assay [4] (setting [7]), -15%; in assay [4] (setting [8]), 92% (active); in assay [4] (at 50.0 µM) it was 76.8% (active). Also, the growth inhibition in assay [5] (setting [7]) was 13%; in assay [5] (setting [8]), 94% (active); in assay [5] (at 50.0 µM) it was 85.8% (active); in assay [6] (setting [7]), 8%; in assay [6] (setting [8]), 97% (active); in assay [6] (at 50.0 µM) it was 58.6%.

Take `CCCCCCCN1C(=O)c2ccccc2S1(=O)=O`: the growth inhibition was -2% in assay [1] (setting [7]); 95% (active) in assay [1] (setting [8]); 95.1% (active) in assay [1] (at 50.0 µM); -12% in assay [2] (setting [7]); 76% (active) in assay [2] (setting [8]); 87.3% (active) in assay [2] (at 50.0 µM). Besides, the growth inhibition was 12% in assay [3] (setting [7]); 94% (active) in assay [3] (setting [8]); 86.2% (active) in assay [3] (at 50.0 µM); -4% in assay [4] (setting [7]); 73% (active) in assay [4] (setting [8]); 43% in assay [4] (at 50.0 µM). Besides, the growth inhibition in assay [5] (setting [7]) was 14%; in assay [5] (setting [8]), 89% (active); in assay [5] (at 50.0 µM) it was 93.5% (active); in assay [6] (setting [7]), 39%; in assay [6] (setting [8]) it was 96% (active); in assay [6] (at 50.0 µM) it was 84.8% (active).

These data come from PubChem BioAssay (NCI).
